In the supplement of paper PMC10849652:
Targets with a hit are over-represented here; the source holds about 7,900 in all. About 0.6% of all pairs of compound and target were hits. A number with no mark means an inactive call.

Key:
Test in all cases: log2 fold change, soluble protein after heating vs DMSO (PISA); higher = thermal stabilisation; K562 cells, 10 uM, 30 min; active = over 0.2 and 3.5 SD of the protein, either way, in both replicates (recomputed)
[1] = compound: NC(=O)Nc1cc(-c2cccc(F)c2)sc1C(=O)N[C@H]1CCCNC1
Method in brief: (§1)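 K562 cells (2×10^6 cells/mL) were treated with 10 μM compound for 30 min, and aliquots were heated for 3 min over 48°C-58°C. Pooled aliquots were extracted in PBS with 0.5% NP-40 at 4°C, and the supernatant after 21,000xg for 90 min was measured by TMTpro 16plex LC-MS/MS with channel sums equalised. Reported thermal stability, relative to control samples and from duplicates, is a log2 fold change.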

[2] = compound: NC(=O)c1cnc(N[C@@H]2CCCC[C@@H]2N)nc1Nc1cccc(-n2nccn2)c1
Method in brief: as §1

[3] = compound: NC1(c2ccc(-c3nc4ccn5c(=O)[nH]nc5c4cc3-c3ccccc3)cc2)CCC1
Method in brief: as §1

[4] = compound: NCC(=O)Nc1ccc(-n2nc(C(F)(F)F)cc2-c2ccc3c(ccc4ccccc43)c2)cc1
Method in brief: as §1

entinostat = compound: Nc1ccccc1NC(=O)c1ccc(CNC(=O)OCc2cccnc2)cc1 [entinostat]
Method in brief: as §1

vorinostat = compound: O=C(CCCCCCC(=O)Nc1ccccc1)NO [vorinostat]
Method in brief: as §1

citarinostat = compound: O=C(CCCCCCNC(=O)c1cnc(N(c2ccccc2)c2ccccc2Cl)nc1)NO [citarinostat]
Method in brief: as §1

silmitasertib = compound: O=C(O)c1ccc2c(c1)nc(Nc1cccc(Cl)c1)c1ccncc12 [silmitasertib]
Method in brief: as §1

[5] = compound: O=C1NC(=O)C(c2cnc3ccccn23)=C1c1cn2c3c(cc(F)cc13)CN(C(=O)N1CCCCC1)CC2
Method in brief: as §1

[6] = compound: c1cc(OCCN2CCCCC2)cc(-c2n[nH]c3ccc(-c4nnc[nH]4)cc23)c1
Method in brief: as §1

UniProt Q5JTH9, sequence (Q5JTH9 whole entry, looked up): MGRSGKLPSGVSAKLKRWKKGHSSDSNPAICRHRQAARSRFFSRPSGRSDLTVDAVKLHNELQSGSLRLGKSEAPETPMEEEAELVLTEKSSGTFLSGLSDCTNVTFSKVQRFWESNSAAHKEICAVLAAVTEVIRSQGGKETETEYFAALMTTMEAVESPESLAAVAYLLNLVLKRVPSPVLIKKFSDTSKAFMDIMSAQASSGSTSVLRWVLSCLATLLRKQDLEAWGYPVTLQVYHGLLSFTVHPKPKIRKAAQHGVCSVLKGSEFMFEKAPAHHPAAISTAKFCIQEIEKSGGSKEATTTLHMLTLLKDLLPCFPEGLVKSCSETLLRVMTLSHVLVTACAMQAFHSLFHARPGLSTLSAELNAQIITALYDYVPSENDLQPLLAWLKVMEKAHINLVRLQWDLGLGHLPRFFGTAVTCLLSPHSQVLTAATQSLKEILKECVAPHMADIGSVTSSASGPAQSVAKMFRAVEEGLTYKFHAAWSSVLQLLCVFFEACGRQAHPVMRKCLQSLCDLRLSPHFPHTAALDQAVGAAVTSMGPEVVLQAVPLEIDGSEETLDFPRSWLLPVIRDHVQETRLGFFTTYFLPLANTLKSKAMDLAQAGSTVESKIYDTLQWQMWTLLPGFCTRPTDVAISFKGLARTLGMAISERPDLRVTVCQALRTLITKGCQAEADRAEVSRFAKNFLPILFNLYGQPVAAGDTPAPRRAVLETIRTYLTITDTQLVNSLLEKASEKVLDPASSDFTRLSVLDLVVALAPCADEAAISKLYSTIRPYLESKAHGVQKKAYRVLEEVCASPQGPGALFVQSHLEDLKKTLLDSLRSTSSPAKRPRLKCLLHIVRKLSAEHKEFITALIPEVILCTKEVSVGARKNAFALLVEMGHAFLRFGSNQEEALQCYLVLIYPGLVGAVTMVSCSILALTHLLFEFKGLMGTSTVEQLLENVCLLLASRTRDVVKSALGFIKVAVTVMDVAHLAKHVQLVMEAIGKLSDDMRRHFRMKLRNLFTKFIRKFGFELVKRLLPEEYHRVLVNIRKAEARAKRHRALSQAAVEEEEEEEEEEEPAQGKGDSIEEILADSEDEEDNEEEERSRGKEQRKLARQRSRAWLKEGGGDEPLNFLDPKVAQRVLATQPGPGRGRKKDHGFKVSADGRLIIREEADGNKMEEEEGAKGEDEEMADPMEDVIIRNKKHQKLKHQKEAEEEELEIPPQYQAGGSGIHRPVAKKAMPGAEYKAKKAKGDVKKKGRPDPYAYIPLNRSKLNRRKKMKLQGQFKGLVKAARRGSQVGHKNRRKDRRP
UniProt Q9NX18, sequence (Q9NX18 whole entry, looked up): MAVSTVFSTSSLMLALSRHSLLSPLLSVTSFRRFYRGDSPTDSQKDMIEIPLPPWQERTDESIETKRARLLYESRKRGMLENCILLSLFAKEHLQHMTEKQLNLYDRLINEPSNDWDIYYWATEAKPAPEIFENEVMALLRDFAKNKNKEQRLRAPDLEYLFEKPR
UniProt Q9H6H4, sequence (Q9H6H4 whole entry, looked up): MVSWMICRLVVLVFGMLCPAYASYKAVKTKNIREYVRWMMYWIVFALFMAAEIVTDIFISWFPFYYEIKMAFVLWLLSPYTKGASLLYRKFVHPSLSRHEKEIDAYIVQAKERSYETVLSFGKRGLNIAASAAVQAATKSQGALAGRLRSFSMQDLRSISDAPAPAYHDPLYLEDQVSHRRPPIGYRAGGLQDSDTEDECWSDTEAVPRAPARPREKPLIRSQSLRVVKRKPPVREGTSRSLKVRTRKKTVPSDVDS
UniProt Q15287, sequence (Q15287 whole entry, looked up): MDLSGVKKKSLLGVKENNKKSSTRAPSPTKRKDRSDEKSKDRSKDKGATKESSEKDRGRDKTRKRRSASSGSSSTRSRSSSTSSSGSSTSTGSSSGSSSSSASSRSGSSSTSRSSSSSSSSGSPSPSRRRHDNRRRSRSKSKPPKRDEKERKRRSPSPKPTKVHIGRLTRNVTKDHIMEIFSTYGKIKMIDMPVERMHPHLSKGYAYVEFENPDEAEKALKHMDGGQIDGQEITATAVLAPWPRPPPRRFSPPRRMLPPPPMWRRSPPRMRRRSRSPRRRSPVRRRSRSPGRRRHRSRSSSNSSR
UniProt Q13546, sequence (Q13546 whole entry, looked up): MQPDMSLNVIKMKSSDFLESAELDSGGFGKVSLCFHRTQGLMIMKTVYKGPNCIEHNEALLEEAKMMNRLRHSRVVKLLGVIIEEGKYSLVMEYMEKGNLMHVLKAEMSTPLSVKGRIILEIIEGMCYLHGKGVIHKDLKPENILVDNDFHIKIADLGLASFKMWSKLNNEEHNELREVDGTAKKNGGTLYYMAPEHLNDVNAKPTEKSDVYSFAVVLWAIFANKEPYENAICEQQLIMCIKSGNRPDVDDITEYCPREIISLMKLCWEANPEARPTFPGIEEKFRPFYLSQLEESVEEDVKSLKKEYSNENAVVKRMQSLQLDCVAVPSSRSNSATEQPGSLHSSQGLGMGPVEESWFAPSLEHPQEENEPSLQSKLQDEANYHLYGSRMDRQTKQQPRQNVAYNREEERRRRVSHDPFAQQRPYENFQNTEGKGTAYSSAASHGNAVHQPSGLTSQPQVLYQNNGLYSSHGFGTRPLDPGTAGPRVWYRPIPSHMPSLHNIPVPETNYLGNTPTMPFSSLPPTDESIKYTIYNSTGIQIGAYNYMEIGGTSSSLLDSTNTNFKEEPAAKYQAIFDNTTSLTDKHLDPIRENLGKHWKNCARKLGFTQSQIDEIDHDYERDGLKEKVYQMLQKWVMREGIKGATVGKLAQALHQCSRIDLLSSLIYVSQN
UniProt O43665, sequence (O43665 whole entry, looked up): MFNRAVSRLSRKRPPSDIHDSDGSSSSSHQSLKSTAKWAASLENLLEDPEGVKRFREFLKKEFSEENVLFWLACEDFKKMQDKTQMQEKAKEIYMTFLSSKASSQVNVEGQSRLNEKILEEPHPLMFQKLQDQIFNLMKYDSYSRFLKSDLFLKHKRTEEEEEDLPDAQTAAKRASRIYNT
UniProt Q99719, sequence (Q99719 whole entry, looked up): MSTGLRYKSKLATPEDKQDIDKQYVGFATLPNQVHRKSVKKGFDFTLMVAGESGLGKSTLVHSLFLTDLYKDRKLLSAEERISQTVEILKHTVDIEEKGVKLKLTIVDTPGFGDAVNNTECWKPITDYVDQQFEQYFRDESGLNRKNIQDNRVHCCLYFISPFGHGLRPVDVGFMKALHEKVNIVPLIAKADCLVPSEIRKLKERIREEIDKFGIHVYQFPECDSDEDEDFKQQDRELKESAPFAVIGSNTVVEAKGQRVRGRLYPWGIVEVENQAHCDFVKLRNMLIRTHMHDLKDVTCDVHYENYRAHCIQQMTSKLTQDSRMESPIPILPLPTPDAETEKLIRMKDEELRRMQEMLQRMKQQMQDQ
UniProt O43819, sequence (O43819 whole entry, looked up): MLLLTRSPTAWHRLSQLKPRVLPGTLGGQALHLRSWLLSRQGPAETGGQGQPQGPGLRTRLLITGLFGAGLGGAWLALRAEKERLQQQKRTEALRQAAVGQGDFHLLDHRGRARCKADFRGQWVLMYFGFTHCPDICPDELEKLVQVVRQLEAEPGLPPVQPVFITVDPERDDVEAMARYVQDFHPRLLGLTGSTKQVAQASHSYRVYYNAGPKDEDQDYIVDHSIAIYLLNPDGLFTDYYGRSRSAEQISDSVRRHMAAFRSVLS
UniProt Q9HB90, sequence (Q9HB90 whole entry, looked up): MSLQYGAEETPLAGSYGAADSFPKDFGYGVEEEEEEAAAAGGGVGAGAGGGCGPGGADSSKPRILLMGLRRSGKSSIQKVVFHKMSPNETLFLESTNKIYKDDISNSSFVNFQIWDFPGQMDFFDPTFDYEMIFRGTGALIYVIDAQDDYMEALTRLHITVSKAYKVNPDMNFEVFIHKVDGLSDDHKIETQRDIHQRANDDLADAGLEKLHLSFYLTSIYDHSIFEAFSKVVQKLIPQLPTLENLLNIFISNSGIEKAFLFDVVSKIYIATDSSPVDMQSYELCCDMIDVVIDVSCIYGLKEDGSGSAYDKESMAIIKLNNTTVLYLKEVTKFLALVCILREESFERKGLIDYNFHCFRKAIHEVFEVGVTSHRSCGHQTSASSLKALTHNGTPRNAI
UniProt A1X283, sequence (A1X283 whole entry, looked up): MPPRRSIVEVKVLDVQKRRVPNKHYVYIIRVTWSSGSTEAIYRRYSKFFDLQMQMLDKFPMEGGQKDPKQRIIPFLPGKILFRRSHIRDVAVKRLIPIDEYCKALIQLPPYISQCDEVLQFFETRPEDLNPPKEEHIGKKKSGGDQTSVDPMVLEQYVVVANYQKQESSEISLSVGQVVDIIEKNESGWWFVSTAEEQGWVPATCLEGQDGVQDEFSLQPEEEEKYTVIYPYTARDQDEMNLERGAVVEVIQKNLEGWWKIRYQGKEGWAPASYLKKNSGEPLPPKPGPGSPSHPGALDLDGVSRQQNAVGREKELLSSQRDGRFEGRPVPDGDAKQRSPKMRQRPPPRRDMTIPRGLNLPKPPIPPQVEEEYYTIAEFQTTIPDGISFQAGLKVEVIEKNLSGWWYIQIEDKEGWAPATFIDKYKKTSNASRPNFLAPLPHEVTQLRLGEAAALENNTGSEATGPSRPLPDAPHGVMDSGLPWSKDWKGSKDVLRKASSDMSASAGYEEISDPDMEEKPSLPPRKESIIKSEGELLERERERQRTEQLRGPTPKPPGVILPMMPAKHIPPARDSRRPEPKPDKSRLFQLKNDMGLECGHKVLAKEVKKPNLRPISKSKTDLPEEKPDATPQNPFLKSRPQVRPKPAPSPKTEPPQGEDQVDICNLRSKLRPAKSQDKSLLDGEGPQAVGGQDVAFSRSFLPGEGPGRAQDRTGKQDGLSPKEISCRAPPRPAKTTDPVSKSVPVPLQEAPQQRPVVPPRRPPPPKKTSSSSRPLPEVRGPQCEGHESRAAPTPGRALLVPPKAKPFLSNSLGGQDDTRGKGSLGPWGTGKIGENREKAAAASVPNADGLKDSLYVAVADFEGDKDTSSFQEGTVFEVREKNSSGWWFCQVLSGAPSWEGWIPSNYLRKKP

Target	log2 fold change [1]	log2 fold change [2]	log2 fold change [3]	log2 fold change [4]	log2 fold change (entinostat)	log2 fold change (vorinostat)	log2 fold change (citarinostat)	log2 fold change (silmitasertib)	log2 fold change [5]	log2 fold change [6]
SCO2 (UniProt O43819)	-0.598 (active)	-0.078	0.015	0.006	-0.266	0.011	-0.001	-0.078	-0.092	0.118
RRAGC (UniProt Q9HB90)	-0.001	-0.091	-0.265 (active)	-0.069	-0.004	-0.015	0.041	0.014	0.011	-0.027
SFXN5 (UniProt Q8TD22)	-0.043	0.042	-0.072	-0.095	-0.068	0.019	-0.028	-0.003	0.012	0.072
RBM25 (UniProt P49756)	0	0.007	-0.058	-0.025	0.031	0.067	0.015	0.019	0.005	-0.053
SDHAF2 (UniProt Q9NX18)	-0.005	0.156	-0.089	-0.007	-0.04	-0.156	-0.026	-0.007	-0.101	-0.015
RIPK1 (UniProt Q13546)	0.037	-0.06	-0.092	-0.009	0.088	-0.014	-0.006	0.025	0.205	0.047
RGS10 (UniProt O43665)	0.077	0.068	-0.037	0.11	0.038	0.054	0.087	0.01	-0.057	0.033
RELA (UniProt Q04206)	-0.009	-0.06	-0.121	-0.016	0.019	0.036	0.079	-0.029	-0.017	-0.002
RPS9 (UniProt P46781)	0.07	0.127	0.202	0.073	-0.058	-0.007	-0.058	0.007	0.076	-0.152
SCAF11 (UniProt Q99590)	0.019	0.073	0.129	-0.003	-0.054	0.12	-0.13	-0.038	0.147	-0.29
SH3PXD2B (UniProt A1X283)	0.066	0.248	-0.082	0.052	-0.056	-0.128	0.032	-0.108	0.009	0.026
RNPS1 (UniProt Q15287)	-0.019	-0.39	0.097	0.031	-0.06	0.024	0.038	-0.111	-0.018	-0.146
SEPTIN5 (UniProt Q99719)	-0.005	-0.012	-0.011	-0.004	-0.017	-0.001	0.059	-0.038	-0.013	-0.021
REEP4 (UniProt Q9H6H4)	0.002	-0.032	-0.012	0.084	0.027	0.088	0.048	0.027	0.097	-0.059
RRP12 (UniProt Q5JTH9)	0.062	0.188	0.089	0.051	0.081	0.072	-0.064	0.121	0.119	0.216
